Structures are written as SMILES. Active and inactive are the calls of the source. How the calls were made is not given here.

The assay can be described thus: Mouse Th1 T cell differentiation assay for inhibitors of ROR gamma transcriptional activity. Conditions: mouse naive CD4 T cells, Th1 IFN-g flow cytometry; activity: at 30 µM, hits give high values unless noted; outcome: at 3 µM unless noted. The text has this:
NIH Molecular Libraries Probe Production Network [MLPCN] NIH Chemical Genomics Center [NCGC] MLPCN Grant: R03 DA026211-01 Assay Provider: Dan Littman, New York University Keywords: NIH Roadmap, MLPCN, MLI, MLSMR, qHTS, NCGC, qHTS, nuclear hormone receptor, retinoic acid-related orphan receptor, ROR gamma Assay Overview: The retinoic acid-related orphan receptor (ROR) gamma is a transcription factor that has a central role in the differentiation of Th17 cells, a subset of T helper cells that secrete the inflammatory cytokines IL-17a, IL-17f, and IL-22. Th17 cells have been implicated in graft versus host disease, autoimmune disease and asthma. ROR gamma is induced in naive T helper cells in the presence of TGF-beta combined with IL-6, IL-21, or IL-23, and thereafter directs the expression of the Th17 lineage cytokines. To confirm the selectivity of ROR gamma inhibitors, compounds with strong inhibitory activities on Th17 cells were tested in a mouse Th1 T cell differentiation assay. T cells differentiate into Th1 cells in the presence of IL-12 and IL-2. […] Th1 differentiation was tracked by the induction of interferon gamma (IFN-g) expression as measured by an anti-IFN-g antibody using flow cytometry.
Assay Protocol Summary: Cells from lymph nodes and spleens derived from six to eight week old IL17a-GFP mice (Biocytogen LLC) were used for T cell purification. B220- cells were isolated on an autoMACS Pro with bead depletion of B220+ cells (Miltenyi). Naive CD4+ T cell were further purified as TCRb+CD8- DAPI- CD19- CD4+CD25- CD62L+CD44low/Int by cell sorting on a FACSAria (BD). Cells were cultivated in an incubator at 37 C and 5% CO2 in RPMI 1640 medium (Invitrogen) supplemented with 10% (vol/vol) heat-inactivated FBS (Hyclone), penicillin-streptomycin, 2 mM glutamine and 0.1 mM nonessential amino acids. Cells were seeded on day 0 at a density of 0.4E5 cells per ml in 96-well plates coated with anti-CD3e (5 ug/ml) and anti-CD28 (10 ug/ml). Cells were cultured for 4~5 days in Th1 [IL-12 (10 ng/ml), IL-2 (100 U/ml), anti-IL-4] condition. […]
(In general: A flow cytometer gives signals particle by particle.)
With `COc1cc(O)c(C(CC(=O)N2CCCC(C)C2)c2ccccc2OC)c(OC)c1` (stereo not drawn), the activity was 46.1% (inactive).

Consider `CC1CCCN(C(=O)CC(c2ccc3c(c2)OCO3)c2ccc3ccccc3c2O)C1` (stereo not drawn), for which the activity is 32.5% [at 25 µM, hits give high values] (inactive).

For the molecule `COc1cc(O)c(C(CC(=O)N2CC(C)CC(C)C2)c2ccc3c(c2)OCO3)c(OC)c1` (stereo not drawn), the outcome was “inactive”.

These data come from PubChem BioAssay AID492962 (National Center for Advancing Translational Sciences (NCATS), 2010).
